Sampled rows, rich in hits. Any-hit rate of the full collection: about 4.3%.
FAS-TE inh: FAS thioesterase domain inhibitors, primary screen, biochemical, fluorescence intensity, uHTS | recombinant FAS-TE, OMFH fluorogenic substrate, fluorescence endpoint | inhibition, % at 15 µM | hit rate 0.67% among 360,000 | Fatty acid synthase (Homo sapiens), P49327 | AID 602261, 2012;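 active means compounds whose normalised, plate-corrected inhibition of enzyme fluorescence in the single-dose primary screen is 50% or more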;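 further: 0% = DMSO with enzyme and 100% = substrate without enzyme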
sPLA2-III inh: human group III sPLA2 inhibitors, primary screen, biochemical, QFRET, BODIPY PC-A2 liposome substrate | Group 3 secretory phospholipase A2 (Homo sapiens), Q9NZ20 | inhibition, % at 12.2 µM | QFRET BODIPY PC-A2 liposome hydrolysis, fluorescence | hit rate 0.56% among 370,000;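 active means inhibition above mean plus 3 SD of compounds lying within the high and low control bounds, cut at about 19% in these data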;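 further: 0% = median of test compound wells and 100% = no enzyme DMSO wells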
GRIN3A LBD mod: binders of NR3A ligand-binding domain, primary screen, biophysical, differential scanning fluorimetry, uHTS | Glutamate receptor ionotropic, NMDA 3A (GRIN3A) ligand-binding domain | NR3A LBD differential scanning fluorimetry, Tm shift; 0% = protein alone, 100% = glycine-bound protein | Tm shift relative to glycine control, % at 25 µM | hit rate 2.5% among 340,000 | AID 1259313, 2017;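 active means melting temperature shift of at least 10% of the positive control shift, at one fixed dose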
ADAM17 inh: ADAM17 inhibitors, primary screen, biochemical, QFRET; hit rate 0.83% among 370,000; inhibition, % at 6.95 µM; recombinant ADAM17, EDANS/DABCYL FRET peptide cleavage;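 active means inhibition above the mean of compounds lying between control limits plus 3 SD, set per campaign, cut at about 8.5% in these data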;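 further: 0% = DMSO-only wells as the low control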
ADAM10 inh: human ADAM10 inhibitors, primary screen, biochemical, QFRET, HTS | Disintegrin and metalloproteinase domain-containing protein 10 (Homo sapiens), O14672 | recombinant ADAM10, EDANS/DABCYL FRET peptide cleavage, 3 h | inhibition, % at 7 µM | hit rate 0.62% among 370,000 | AID 720582, 2013;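 active means inhibition above a per-campaign cutoff equal to the mean of compounds falling between control-based bounds plus 3 SD, cut at about 20% in these data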;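 further: 0% = DMSO wells while the 100% control is not disclosed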
Target sequence (O14672 214-748 limits assumed): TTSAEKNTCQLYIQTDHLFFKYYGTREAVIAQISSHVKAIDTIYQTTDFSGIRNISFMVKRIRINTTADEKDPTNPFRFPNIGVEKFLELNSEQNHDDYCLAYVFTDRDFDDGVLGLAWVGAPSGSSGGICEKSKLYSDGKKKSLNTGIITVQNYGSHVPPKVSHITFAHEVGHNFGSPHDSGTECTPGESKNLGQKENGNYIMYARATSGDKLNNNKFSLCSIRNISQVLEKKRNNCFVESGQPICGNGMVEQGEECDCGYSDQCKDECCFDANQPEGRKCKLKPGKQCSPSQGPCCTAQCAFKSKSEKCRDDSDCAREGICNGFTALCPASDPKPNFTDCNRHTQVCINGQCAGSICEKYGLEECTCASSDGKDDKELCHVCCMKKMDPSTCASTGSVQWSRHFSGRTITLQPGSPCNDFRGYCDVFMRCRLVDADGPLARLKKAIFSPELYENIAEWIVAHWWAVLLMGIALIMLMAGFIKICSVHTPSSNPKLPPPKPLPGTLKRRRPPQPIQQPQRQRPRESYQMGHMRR
sPLA2 confirm: human group III sPLA2 inhibitors, confirmation, biochemical, QFRET, triplicate; shares compounds with sPLA2-III inh; recombinant hGIII-sPLA2, BODIPY PC-A2 QFRET fluorescence; inhibition, % at 12.2 µM; hit rate 34% among 2,000; AID 743280, 2014;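 active means mean inhibition across triplicates above the hit cutoff set in the earlier primary screen, cut at about 19% in these data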;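 further: 0% = enzyme with DMSO and 100% = DMSO wells lacking enzyme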
BODIPY interf: 535nm fluorescence optical interference, confirmation, artefact control for HGIII-sPLA2 inhibitor project, biochemical, QFRET | shares compounds with sPLA2-III inh | BODIPY FL product fluorescence interference | inhibition, % at 12.2 µM | hit rate 8.5% among 2,000;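 active means average inhibition above the solvent-only control mean plus 3 SD, cut at about 6% in these data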;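 further: 0% = DMSO with substrate plus product and 100% = DMSO with substrate alone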
Starred values were filed as active, the others as inactive; . = not tested or not shown.

SMILES | FAS-TE inh | sPLA2-III inh | GRIN3A LBD mod | ADAM17 inh | ADAM10 inh | sPLA2 confirm | BODIPY interf
COc1ccc(C(=O)NC(=S)NNC(=O)c2ccncc2)cc1Br | -5 | 29* | -4 | -9 | -11 | 26* | 4
CN1C[C@@H]2C(c3ccc(Cl)nc3)C3(c4ccc(C#N)cc4)CC2(C3)[C@H]1c1ccccc1 (some centres not stated) | 34 | 7 | 1 | -1 | -7 | . | .
C#CC[N+](C)(C)CCCCCCCCCC | -3 | 19* | 2 | 2 | -12 | 1 | -15
CCCCOCCCNC(=O)C[C@@H]1C(=O)N(CCc2ccc(Cl)cc2)C2=CCCCC[C@]21C(=O)OC | . | -17 | . | 2 | 5 | . | .
O=C(CCCN=C1NS(=O)(=O)c2ccccc21)Nc1ccc(Cl)cc1 | -2 | -1 | 0 | 2 | -4 | . | .
CCOC(=O)CC[C@H]1CC[C@]2(CCCN(S(C)(=O)=O)C2)O1 | . | 7 | . | 2 | 3 | . | .
NC(=O)COC(=O)c1cc([N+](=O)[O-])ccc1NCCO | 3 | 0 | 0 | -2 | 6 | . | .
S=c1[nH]nc(-c2cccs2)n1Cc1ccccc1 | -3 | 20* | 0 | -65 | -165 | 21* | 3
O=C(O)c1ccccc1C(=O)Nc1ccc(-n2ccc(C(F)(F)F)n2)cc1 | -7 | 4 | -1 | 1 | 3 | . | .
COc1ccc(NC(=O)c2cc3ccccc3o2)cc1 | 2 | 6 | 2 | 0 | 8 | . | .
O=c1[nH]c(NNC(=S)NCc2ccccc2)nc2c1C1(CCCCC1)Cc1ccccc1-2 | -5 | 23* | 26* | -5 | -13 | 32* | 9.4*
CCOCCCn1c(-c2ccc(Cl)cc2)n[nH]c1=S | -5 | 22* | 0 | 0 | 5 | 19 | 2
CCCCn1c(=O)nc2n(-c3ccc(Cl)cc3)c3ccccc3cc-2c1=O | -7 | 25* | 0 | -52 | -143 | 0 | -8
O=C(NC(=S)Nc1ccc(N2CCCC2)cc1)c1ccccc1[N+](=O)[O-] | -23 | 23* | 5 | -3 | 11 | 18 | -1
COc1ccc(-n2c(-c3cc(-c4ccccc4)sc3N)n[nH]c2=S)cc1 | 4 | 27* | 4 | -2 | 8 | 21* | 10*
O=C(OC12CCCN(C1)/C(=C/c1cccnc1)C2)c1ccc(F)cc1 (configuration not stated) | . | -2 | . | -3 | -4 | . | .
COc1ccc(NC(=O)N2CCCCC2c2cccnc2)cc1 (configuration not stated) | -9 | 22* | -1 | -1 | -6 | 4 | -5
C(=N\Nc1nc2ccccc2[nH]1)/c1cccc2cccnc12 | -11 | 37* | -11 | 4 | 4 | 19 | 2
Cc1ccc(OCC(=O)Nc2cc(S(=O)(=O)N3CCCCC3)ccc2C)c([N+](=O)[O-])n1 | -3 | 21* | -4 | -8 | -4 | 3 | -14
COC(=O)C[C@H]1CC[C@@H]2[C@@H](COc3ccc(NC(=O)c4ccno4)cc3C(=O)N2C)O1 | . | 20* | . | -7 | -15 | 5 | -3
Cc1ccccc1Cn1ccc2ccc(-c3ccc4ccn(Cc5ccccc5)c4c3)cc21 | . | 8 | . | -10 | -28 | . | .
O=C(CCCCCN1C(=O)C2C3C=CC(C3)C2C1=O)Nc1cc(F)cc(F)c1 (configuration not stated) | . | 1 | . | 0 | 1 | . | .
Cc1ccc(N2CSC3=C(C#N)C(c4cccs4)CC(=O)N3C2)cc1 (configuration not stated) | 0 | -4 | -27 | -3 | -14 | . | .

Compound activity as filed in PubChem.
